Shown are actives, neighbours in structure and some others; about 5% of the full set was active somewhere.
SENP7 inh – blocks the human protease SENP7; AID 434973; inhibition, % at 5 µM; recombinant SENP7, Z-RLRGG-aminoluciferin luminescence, 40 min; hit rate 1.5% among 330,000;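 active = inhibition above about 50% at the single test dose, limit read from the data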
EBI2 antag – antagonists of human EBI2 receptor; EBI2 beta-arrestin recruitment, luminescence, 7a,25-OHC stimulated; inhibition, % at 5 µM; hit rate 0.81% among 360,000; AID 651636; in the data active = inhibition above about 38%;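 also: enzyme fragment complementation signal reports receptor beta-arrestin coupling in cells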
Target sequence (P32249 whole entry, looked up, the tested form may be a part): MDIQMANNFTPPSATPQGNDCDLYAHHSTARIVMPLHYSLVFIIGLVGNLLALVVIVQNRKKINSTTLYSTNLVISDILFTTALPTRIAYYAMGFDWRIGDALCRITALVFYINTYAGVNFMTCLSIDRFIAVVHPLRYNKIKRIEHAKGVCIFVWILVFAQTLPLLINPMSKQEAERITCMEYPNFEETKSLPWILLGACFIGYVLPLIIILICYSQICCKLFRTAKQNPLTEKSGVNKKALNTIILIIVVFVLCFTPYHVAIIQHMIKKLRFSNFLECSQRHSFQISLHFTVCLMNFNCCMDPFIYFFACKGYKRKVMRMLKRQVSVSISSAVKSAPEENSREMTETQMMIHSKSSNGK
SENP8 block-1 – inhibitors of human SENP8 protease. purified SENP8, Z-RLRGG-aminoluciferin cleavage, luminescence. inhibition, % at 10 µM. hit rate 1.2% among 330,000. AID 2540; in the data active = inhibition above about 50%
AHR act – human AHR activation; P35869; AHR-responsive luciferase reporter cells, luminescence; activation, % at 5 µM; hit rate 2.5% among 320,000; in the data active = activation above about 47%
SENP6 inh – blocks the human protease SENP6; hit rate 1.8% among 330,000; Recombinant SENP6 catalytic domain, aminoluciferin luminescence; Q9GZR1; inhibition, % at 10 µM;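 active = inhibition above about 50% at the single tested dose, limit read from the data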
SENP8 block-2 – inhibitors of human SENP8 protease; Q96LD8; recombinant SENP8, Nedd8 substrate fluorescence; inhibition, % at 20 µM; hit rate 0.64% among 360,000; AID 602440; in the data active = inhibition mostly above about 40%, no sharp cut-off; inactive = mostly below about 27%
Each line names hits and unclear results; the compound was inactive in the other large screens.

COc1c(C)cc(Br)cc1C(=O)Nc1cccc(NC(=O)c2ccco2)c1	none
CC[C@@]1(C(=O)OC)N[C@H](CN(C)C(=O)Nc2ccc(C)cc2)[C@@H]2C(=O)N(C)C(=O)[C@@H]21	none
Cc1cccc(C)c1NC(=O)C(c1ccnc2ccccc12)n1c(=O)c(-c2ccco2)nc2ccccc21 (stereo unspecified)	none (no result: SENP7 inh, SENP8 block-1, AHR act, SENP6 inh)
COc1ccc(S(=O)(=O)N2CCC(C(=O)N[C@H](C(=O)NCc3ccccc3)C(C)C)CC2)cc1	none (no result: SENP7 inh, SENP8 block-1, AHR act, SENP6 inh)
Cc1ccc(Nc2c([N+](=O)[O-])ccc3c2=NC2(CCCCC2)N=3)cc1	EBI2 antag 62, SENP8 block-2 44
O=C(Cc1cnc2ncnn2c1)N1CCc2c([nH]c3ccccc23)C1c1ccccn1 (stereo unspecified)	none
OCCNc1nc(-c2ccccc2)nc2ccccc12	none
C/C(=N\Nc1nc(C)cc(-c2ccccc2)n1)c1cccc(N)c1	AHR act 49.4
O=C1NC(c2ccc3ccccc3c2)Nc2ccccc21 (stereo unspecified)	none (no result: SENP7 inh, SENP8 block-1, AHR act, SENP6 inh)
COc1ccc(-n2nc(C(=O)NCC(=O)N3CCN(Cc4ccccc4)CC3)c3ccccc3c2=O)c(OC)c1	none
CCOC(=O)c1sc2nc(C)nc(NC3CCC(O)CC3)c2c1C (stereo unspecified)	none
CCOC(=O)c1[nH]c2ccccc2c1NC(=O)CN1CCCCC1	none
O=C(Nc1ccc(Cl)cc1)C1Cc2c(-c3ccccc3Oc3ccccc3)ccnc2O1 (stereo unspecified)	none (no result: SENP7 inh, SENP8 block-1, AHR act, SENP6 inh)
Cn1ncc(Cl)c1C(=O)Nc1ccc(CN2CCCCC2)cc1	AHR act 76.0
CC(=O)c1cccc(NC(=O)c2cc(-c3cccs3)on2)c1	none
CCCNC(=O)c1ccc2c(=O)c(O)c(-c3cccc(Br)c3)[nH]c2c1	none
COc1cccc(C(=O)NNC(=O)c2sccc2-n2cccc2)c1	AHR act 69.0
O=C(CCCC(=O)c1ccccc1)NCCc1ccccc1	none
CCCc1ccc(C(=O)NC(=O)c2ccccc2O)cc1	SENP8 block-1 61.8, SENP6 inh 72.9
O=C(N[C@@H]1CCC(=O)N(CC[C@H](Sc2ccccc2)c2ccccc2)CC1)OCc1ccccc1	none
Cn1c(N)c(C(=O)CSc2nn(-c3ccccc3)c(=S)s2)c(=O)n(C)c1=O	none (no result: AHR act)
CC(=O)Nc1ccc(CN2CCCCCC2)cc1	none
COc1ccc(NC(=S)NNC(=O)c2ccccc2OC(F)F)cc1	AHR act 117.7
O=C(CSc1nnc(Cc2cccs2)n1C1CC1)NC1CCS(=O)(=O)C1 (stereo unspecified)	none
CC(C)NC(=O)CSc1nnc(-c2ccc(F)cc2)c2ccccc12	none
Cc1cccc(C(=O)N(C(=O)c2cccc(C)c2)N(C)C)c1	none (no result: SENP7 inh, SENP8 block-1, AHR act, SENP6 inh)
O=C1/C(=C/c2ccc(Br)cc2)Oc2cc(O)ccc21	SENP8 block-1 53.1, SENP6 inh 56.1
Cc1cc2nc(-c3ccc(SCC(=O)N4CCOCC4)nc3)[nH]c2cc1C	AHR act 59.7
O=[N+]([O-])c1ccc(Nc2nc(N/N=C/c3cccc(F)c3)nc(N3CCCC3)n2)cc1	AHR act 145.4
COc1nc(OC)nc(N2CCC(NC(=O)C(Cc3cccc(OC)c3OC)NC(C)=O)CC2)n1 (stereo unspecified)	none
Cc1ccc(NC(=O)Nc2ccccc2C(N)=O)cc1	SENP7 inh 96, SENP8 block-1 89, SENP6 inh 95
O=C(CSc1nc2c(sc3ccccc32)c(=O)n1-c1ccccc1)NCc1ccco1	AHR act 113.4
COc1cccc(/C=N/Nc2ccc([N+](=O)[O-])cn2)c1O	SENP7 inh 97.8, SENP8 block-1 83.5, SENP6 inh 90.5
COc1c(N)c2c(c([N+](=O)[O-])c1OC)C(=O)OC2	none (no result: SENP7 inh, SENP8 block-1, AHR act, SENP6 inh)
NCc1csc(Nc2ncccn2)n1	none (no result: SENP7 inh, SENP8 block-1, AHR act, SENP6 inh)
O=C(NC(=S)NCCc1ccccc1)c1ccccc1	AHR act 69.2
CC(=O)OCCNc1cc(N2CCN(C)CC2)c2noc3c2c1C(=O)c1ccccc1-3	SENP8 block-2 47 (no result: SENP7 inh, SENP8 block-1, AHR act, SENP6 inh)
COc1ccc2[nH]c3c(N4CCC(O)(c5cccc(C(F)(F)F)c5)CC4)ncnc3c2c1	AHR act 68.0
COc1ccc(CNC(=O)C2CCN(S(=O)(=O)N3CCCC3)CC2)c(OC)c1	none
CCCCOc1ccc(Br)cc1/C(C)=N/NC1=NCCN1	AHR act 56.8
CCn1ncc(Br)c1C(=O)Nc1ccccc1C(=O)OC	none
Cc1c(C(=O)Nc2nc3ccccc3[nH]2)cccc1[N+](=O)[O-]	AHR act 59.8
Cc1cccc(Nc2nc(C)nc3c2oc2ccccc23)c1	AHR act 47.9
COc1ccc(C(=O)NNC2=NCCCCC2)cc1	none
CCCN(CCC)Cc1cc(=O)oc2ccc3ccccc3c12	none (no result: SENP7 inh, SENP8 block-1, AHR act, SENP6 inh)
Cc1ccc(S(=O)(=O)/N=C(/c2ccccc2)N2CCOCC2)c(C)c1	none
CC(=O)c1c(C)[nH]c(C(=O)Nc2ccc(C)cc2Br)c1C	AHR act 52.5
